Laboratory results as given in ChEMBL document CHEMBL3988442, “University of Dundee, Small-Polar-MMV Screening Library” (2021).
About 900 (1.7%) of roughly 53,000 compounds showed an effect of 50% or more. The full list was thinned out, with strong results kept by preference.

The compounds below were run on Mycobacterium tuberculosis (assay: Cornell - Phenotypic assay to identify agents that inhibit growth of Mycobacterium tuberculosis). Details: 10 mM as filed; unlikely as a test dose.
Format: functional
Set-up: scale not given: direction of the effect not stated beside the values

SMILES | Percent Effect
COCCCNCc1cc(O)c2cc(C)cc(C)c2n1 | 3.207%
Cc1noc(NC(=O)c2ccc(OC(F)(F)F)cc2)n1 | 104.6%
Cc1cccc(NC(=O)c2csc(NCC(C)C)n2)n1 | 22.32%
CN(C)C(=O)N1C[C@@H]2CC[C@H](C1)N(C(=O)c1c(Cl)cccc1Cl)C2 | 3.535%
CN1CCOC(C)(C(=O)N2CCN(C3CCCC3)CC2)C1 (stereo unspecified) | -58.81%
COCC(=O)NC(c1ccccc1)c1ccc2c(c1)CCCO2 (stereo unspecified) | 34.89%
CCn1nnc(NCc2ccc(-c3ccc(Br)cc3)o2)n1 | 69.94%
CCCNC(=O)CCNC(=O)N1CCC(=Cc2ccccc2)CC1 | -1.003%
Cc1cccc2nc(CNC(=O)N3CCC(N4CC=CC4)C3)cn12 (stereo unspecified) | 20.26%
Cc1ccc(C)c(CNC(=O)NC(C)(C(=O)O)c2ccco2)c1 (stereo unspecified) | 50.37%
CCC(=O)N1CCCCC[C@@H]2[C@@H]1[C@H](c1cccc(F)c1)CN2C | -24.01%
CCN1CCCC(CNC(=O)C2(c3cc(C)cc(C)c3)CCC2)C1 (stereo unspecified) | -9.012%
CCN(Cc1nc(Cc2ccccc2)no1)C1CC1 | -4.646%
CS(=O)(=O)CCSc1n[nH]c(-c2ccc3c(c2)CCC3)n1 | 22.85%
CCN1CCN(C(C)(C)CNc2nc(C)cc(C3CCC3)n2)CC1 | 8.458%
CN(CC(O)C1CC1)C(=O)Nc1cc(F)cc(Br)c1 (stereo unspecified) | 5.584%
Cc1nc2c(Nc3ccc(C#N)cc3)nc(N)nc2n1C | 2.918%
COCc1ccc(CNC(=O)C2=NN(c3ccccc3)C(=O)CN2)cc1 | -8.016%
CCOc1cncc(N2CCCC2c2nnc3n2CCCCC3)n1 (stereo unspecified) | 14.34%
COC(=O)COn1c(SC)nc2ccccc2c1=O | 75.88%
O=C(O)c1cc(/C=C/c2cccc3ccccc23)ncn1 | 65.34%
Cn1cc(N2CCCC(SCc3nc(C4CC4)no3)C2=O)cn1 (stereo unspecified) | -5.692%
CCOc1cc(C)c(-c2cc(N)[nH]n2)cc1OCC | 10.44%
CC(C)=CCN1C[C@@H]2CN(C(=O)c3ccc(CO)cc3)C[C@]2(C(=O)O)C1 | 22.99%
O=C(O)C(F)(F)F.c1cnc(N2CCO[C@H]3[C@H](OCC4CCOCC4)CC[C@@H]32)nc1 | -2.783%
NC(=O)NC(=O)CNC1(c2ccc(Cl)cc2)CCCC1 | 4.44%

SMILES | Percent Effect
Cn1nccc1-c1cncc(C2CCCN(S(C)(=O)=O)C2)n1 (stereo unspecified) | 20.84%
CC(c1nc(C(C)(C)C)no1)N1CCN(CC(=O)N2CCOCC2)CC1 (stereo unspecified) | 7.513%
O=C(Nc1ccc(Br)cc1F)c1cc(CN2CCOCC2)on1 | 74.1%
CC(C)(C)n1nnnc1CN(Cc1ccccc1)Cc1ccccc1Cl | 7.141%
CCn1ncnc1C1CC(=O)NCc2nc(N3CCOCC3)sc21 (stereo unspecified) | 3.2%
Cn1cc(NS(=O)(=O)c2ccc(OC(F)(F)F)cc2)ccc1=O | -35.35%
CCc1ccc(C(COC)NC(=O)c2ccc(F)c(NC(C)=O)c2)o1 (stereo unspecified) | -34.26%
COc1cc(Oc2ccc(C(N)=O)cn2)ccc1CN1CCCC1 | 6.938%
CN(Cc1ccncc1)c1cncc(Br)c1 | -1.215%
Cc1cc(N2CCSCC2)ccc1NC(=O)N(CCO)C1CC1 | 109.4%
COc1ccc(CC(=O)Nc2c(C)nc(N3CCCC3)nc2C)cc1 | 59.35%
NC(=O)CCSc1n[nH]c(-c2ccc3c(c2)CCC3)n1 | 8.887%
O=C(O)c1cc(NS(=O)(=O)c2ccccc2F)ccc1N1CCSCC1 | -53.64%
COc1cc(N2C[C@@H]3COC[C@]3(COc3cccnc3)C2)ncn1.O=C(O)C(F)(F)F.O=C(O)C(F)(F)F | -11.05%
CC(=O)NCCN1CCC(c2cccs2)CC1 | 5.988%
C[S+]([O-])c1nncn1CC(=O)c1cccc(Cl)c1 (stereo unspecified) | 12.76%
Cc1cc(-c2cnc(NC3CCCC3)nc2-c2ccoc2C)on1 | 18.15%
Cn1cc(-c2csc(N3CCCCCC3)n2)cn1 | 18.17%
CN1CCN(c2nsc(-c3ccccc3)c2C#N)CC1 | 72.37%
CCCN(CCC)c1ncc(S(=O)(=O)c2ccc(OC)cc2)c(N)n1 | 26.01%
Cc1ccc(CSc2nc(N)cc(NCCC(N)=O)n2)cc1 | 44.65%
COCCNc1nc(-n2nc(C)cc2C)nc2sc3c(c12)CCCC3 | -12.48%
Cc1cn2c(n1)CCC(NC(=O)CCOc1cccc(F)c1)C2 (stereo unspecified) | 5.433%
COCc1nnc(C(=O)N2CCC(N3CCCCC3)CC2)o1 | -29.51%
Cc1ccccc1OCCCNC(=O)C1(C)CC(=O)N2C=CC=CC2=N1 (stereo unspecified) | 54.27%
O=c1[nH]cc(N2CCCCC2)c(=O)[nH]1 | 4.601%

SMILES | Percent Effect
Cc1cc(C)n(C2CCN(c3ncnc4sc5c(c34)CCNC5)C2)n1 (stereo unspecified) | 11.06%
CC(=O)N1CCCC1c1ccnc(Nc2cncnc2)n1 (stereo unspecified) | -12.16%
Cc1cc2ccccc2n1CCC(=O)N1CCCC1Cn1cccn1 (stereo unspecified) | 91.97%
CCCc1cc(=O)n(CC(=O)NC(C)C)c(-n2nc(C)cc2C)n1 | 19.53%
Cc1noc(C)c1S(=O)(=O)NCC(O)c1ccc2c(c1)CCO2 (stereo unspecified) | -26.48%
CCOC(=O)Cn1nnnc1-c1ccccc1 | 99.52%
Cc1cnc(NC(=O)c2csc(NC3CCCC3)n2)s1 | 99.29%
CC(C)Nc1nc(N2CCCC2)nc2c1CN(S(C)(=O)=O)CC2 | 12.79%
COc1ccc(OCc2cc(C(=O)N3CC=CC3)n[nH]2)c(Cl)c1 | 40.41%
CC(C)(C)CC(=O)N1CCC(c2nn(CCN)c3nccnc23)C1 (stereo unspecified) | -1.305%
C1CC(CN2C[C@H]3CC[C@@H]2CN(Cc2noc(C4CCCC4)n2)C3)C1 | 50.34%
COCCn1cc(NC(=O)NC(C)Cc2c(F)cccc2F)cn1 (stereo unspecified) | -32.72%
O=S(=O)(NCCCn1cncn1)c1ccc2c(c1)CCC2 | -2.394%
CCOCC(=O)Nc1nccn1Cc1ccc(Br)cc1 | 58.9%
O=C(CNc1ccc(OC2CCOC2)cc1)NCc1ccc(F)cc1 (stereo unspecified) | 70.37%
COc1cccc(C2C3=C(COC3=O)Nc3[nH]nc(C)c32)c1O (stereo unspecified) | -49.1%
Cc1cnn(C2CN(Cc3nc4cc(Cl)ccc4n3C)C2)c1 | 63.15%
Cc1cc(NCc2ccc(CO)cc2)n2nc(C)cc2n1 | -38.88%
Cl.O=C(CCN1CCCCC1)Nc1c2c(cc3c1CCC3)CCC2 | -6.194%
CC(C)c1ncc(CN2CCOC(C(=O)Nc3ccccc3)C2)cn1 (stereo unspecified) | -3.657%
O=C(c1cc(COc2ccc3c(c2)OCO3)[nH]n1)N1CCOCC1 | 35.93%
OC(COCc1ccco1)CN1CCC(Cn2cccn2)CC1 (stereo unspecified) | -18.82%
Cc1cc(N2CCC(O)(CN(C)C(=O)CCN)CC2)c2cnccc2n1 | 43.24%
CC(C)n1ccc(-c2cc(C(=O)N3CCCC3)c3ccccn23)n1 | 40.75%
CN(C)c1cccc(CNC(=O)Nc2ccc3[nH]nnc3c2)n1 | 45.79%
CN1[C@@H](C(=O)NCC2CC2)C[C@@H]2CN(Cc3ccco3)C[C@@H]21 | 11.69%

SMILES | Percent Effect
Cc1nnc(N2CCCC3(CN(Cc4nccn4C)CCO3)C2)o1 (stereo unspecified) | -3.973%
CC1CCN(c2ccc(C(=O)N3CCCC3c3nncn3C)cn2)CC1 (stereo unspecified) | -18.06%
CC1CCC(NS(=O)(=O)CC(=O)NCC2CCC2)CC1 (stereo unspecified) | 57.41%
CCOc1ccc(NC(=O)NCCCN(C)S(C)(=O)=O)cc1C | 30.17%
COCCN1CC(C(=O)Nc2ccc3c(c2)CCC(=O)N3C)CC1=O (stereo unspecified) | -14.74%
CCC1CCCCN1C(=O)Cn1nc(-c2ccc(C)o2)cc(N)c1=O (stereo unspecified) | -6.265%
Cl.Cl.Clc1cccc(C[C@@H]2NCCC[C@@H]2Nc2cccc(Cl)c2)c1 | 108.9%
COc1ccccc1Oc1cncc(C2CCCN(C)C2)n1 (stereo unspecified) | 10.25%
COC(=O)C(c1cc(F)ccc1F)N(C)C(=O)c1ccccn1 (stereo unspecified) | 0.1474%
Cc1nc(C)n(CCC(=O)NCC2CCCOC2)n1 (stereo unspecified) | 20.26%
CC(C)n1cnnc1Cn1ccc2ncccc2c1=O | -16.96%
O=C(C[C@@H]1COC[C@H]2CN(Cc3ccccn3)C[C@@H]12)N1CCOCC1.O=C(O)C(F)(F)F.O=C(O)C(F)(F)F | 6.339%
CCn1cc(S(=O)(=O)NCC2(N3CCOCC3)CCCCC2)c(C)n1 | -12.17%
CC(C)Nc1nc2c(s1)C(=O)CN(CC1CC1)C2 | -4.506%
CCc1nccn1C1CCCN(C(=O)c2cccc3c2OCO3)C1 (stereo unspecified) | -43.9%
O=C1COc2cc(C(=O)NS(=O)(=O)c3ccc(F)c(F)c3)ccc2N1 | -19.76%
CCC1(O)CCCN(c2nc(-c3ccccn3)nc3c2c(C)nn3C)C1 (stereo unspecified) | 23.24%
CCn1cnnc1C1CCN(C(=O)c2ccc(OC(C)C)nc2)CC1 | 22.89%
N#Cc1ncn(CCC(=O)Nc2c(Cl)cccc2Cl)n1 | 58.03%
Cn1cnc2c1CCN(CCS(=O)(=O)c1ccc(Cl)cc1)C2 | -6.56%
CC1=C(C(=O)N2CCOC(Cc3cccc(C(F)(F)F)c3)C2)OCCO1 (stereo unspecified) | 22.58%
O=C(c1cncs1)N1CCC(c2cnccn2)CC1 | 7.442%
CCN(CC)c1ccc(NS(=O)(=O)c2cncc(F)c2)cn1 | 62.74%
